# Values without a mark were called inactive. Inconclusive results are not listed. Where a call stands in place of a potency, no number is given. Active and inactive are the calls of the source. Unless noted, the call rests on the fitted dose curve; in most records, active means well fitted curve in the direction sought with a large enough effect; inconclusive means small, poorly fitted or top-dose-only effect, or another doubt; inactive means no such curve, though single readings can be large; an effect the other way counts as inactive or inconclusive.
# Key:
# [1] = qHTS assay for small molecule activators of the nuclear factor-kappa B (NF-kB) signaling pathway (AID 651749; active means well fitted activation curve with a large enough effect in the signal ratio; the % refers to the signal ratio; further: series mostly up to about 77 µM); settings: NF-kB-bla ME-180 cells, beta-lactamase FRET ratio, 16 h; activation: stronger effect = higher value
# How it was run: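 Stably transfected ME-180 line; NF-kB response element upstream of beta-lactamase. Treatment: compound or DMSO, 16 hr. Detection: fluorescent FRET substrate.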
# [2] = qHTS assay for small molecule disruptors of the mitochondrial membrane potential - 1 hr assay (AID 651754; calls by dose curve; further: nearly all actives have a fitted effect of over 35% in size)
# How it was run: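 HepG2 cells, attached overnight at 37C, were exposed to compound or DMSO vehicle for 1 hr at 37C, 5% CO2, then stained with Mito-MPS dye for 30 min. Red aggregate versus green monomer fluorescence reports membrane potential.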
# [3] = qHTS assay for small molecule disruptors of the mitochondrial membrane potential - 5 hr assay (AID 651755; calls by dose curve; further: nearly all actives have a fitted effect of over 40% in size)
# How it was run: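 HepG2, 2,000 cells/well, overnight attach; cpd or DMSO 5 hr, 37C/5% CO2; Mito-MPS 30 min 37C; fluor 490/535 + 540/590 nm.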
# [4] = target: Tumor necrosis factor (Homo sapiens) (UniProt P01375); experiment: qHTS assay to identify small molecules that stimulate Tumor Necrosis Factor-alpha (TNF-alpha) secretion (AID 651757; active means well fitted curve in the direction sought with a large enough effect in the signal ratio; the % refers to the signal ratio)
# How it was run: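 THP-1 cells were exposed to compounds for 17 hrs at 37 C, after which secreted TNF-alpha was measured by homogeneous HTRF (TR-FRET) using cryptate- and XL665-labeled anti-TNF-alpha antibodies, read after 3 hr at room temperature.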
# [5] = qHTS assay for environmental chemicals that activate the Aryl hydrocarbon Receptor (AhR) signaling pathway (AID 651777); settings: 1A2-DRE human hepatoma cells, luciferase, 24 h; activation: stronger effect = higher value; further: nearly all actives have a fitted effect of over 15% in size
# How it was run: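 Induction of CYP1A2 transcription through AhR is detected by luciferase in 1A2-DRE hepatoma cells. Compounds or DMSO act for 24 hr at 37 C before a 30 min One-Glo step at room temperature.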
# [6] = target: Peroxisome proliferator-activated receptor alpha (Homo sapiens) (UniProt Q07869); experiment: qHTS assay for small molecule agonists of the peroxisome proliferator-activated receptor alpha (PPARalpha) signaling pathway (AID 651778); settings: PathHunter PPARalpha complementation, chemiluminescence, 6 h; stronger effect = higher value
# How it was run: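 Chemiluminescence from complemented enzyme reported PPARalpha activation in cells after 6 hr of compound treatment at 37 C. The detection reagent was incubated for 60 min at room temperature, and compounds were scored as agonists.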
# [7] = target: Nuclear receptor ROR-gamma (Homo sapiens) (UniProt P51449); experiment: qHTS assay for small molecule antagonists of the retinoid-related orphan receptor gamma (ROR-gamma) signaling pathway (AID 651802); further: series mostly up to about 92 µM; nearly all actives have a fitted effect of over 60% in size
# How it was run: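 CHO cells carrying TET-inducible ROR-gamma and an ROR response element–luciferase reporter were exposed to compound, then induced with doxycycline. After 16hr at 37C, luminescence was read; lower signal indicates antagonism.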
# [8] = qHTS assay for small molecule agonists of the antioxidant response element (ARE) signaling pathway measured by Nrf2-dependant transcriptional activity (AID 720636; active means well fitted curve in the direction sought with a large enough effect in the repeat runs; an effect the other way counts as inactive or inconclusive;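 further: HepG2 cells with an ARE-driven luciferase reporter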)
# How it was run: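 We exposed ARE-luc HepG2 cells, seeded in assay medium with 1% dialyzed FBS and allowed 6 hr to adhere, to test compounds overnight (16 hr, 37 C) before measuring luciferase with ONE-Glo.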
# [9] = qHTS assay for small molecule antagonists of the retinoid-related orphan receptor gamma (ROR-gamma) signaling pathway - cell viability counter screen (AID 720652; active means well fitted curve in the direction sought with a large enough effect in the repeat runs; an effect the other way counts as inactive or inconclusive;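 further: series mostly up to about 92 µM; compound exposure lasted 16 hr before ATP read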)
# How it was run: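 Counter screen in CHO cells carrying TET-inducible ROR-gamma and an ROR response element-luciferase reporter; cells plated 5 hr, compound pinned, doxycycline added, then 16 hr at 37 C. Viability read as intracellular ATP by CellTiter-Glo luminescence.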
# [10] = qHTS assay for small molecule agonists of the antioxidant response element (ARE) signaling pathway measured by Nrf2-dependant transcriptional activity - cell viability counter screen (AID 720653; active means well fitted curve in the direction sought with a large enough effect in the repeat runs; an effect the other way counts as inactive or inconclusive); settings: ARE-bla HepG2 viability, CellTiter-Glo ATP luminescence, 16 h; stronger effect = lower value
# How it was run: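 Cytotoxicity counter screen: intracellular ATP quantified by CellTiter-Glo luminescence in the same ARE-bla HepG2 plates, after 16 h compound exposure and a 2 h beta-lactamase substrate step.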
# [11] = qHTS assay for cell viability of HEK293 cells (AID 743288); settings: ATP luminescence (CellTiter-Glo), 18 h; max response: stronger effect = lower value; further: nearly all actives have a fitted effect of over 50% in size
# How it was run: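 Luminescent ATP quantitation served as the viability read-out. Cells (parental HEK293, 2,000/well) received compounds after at least 5 h at 37 C and were exposed for 18 h before a 30 min room-temperature reagent step.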
# [12] = qHTS assay for cell viability of the p53RE-bla HCT-116 cell line (AID 743292); further: nearly all actives have a fitted effect of over 55% in size
# How it was run: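 In this qHTS counter-screen, metabolically competent p53RE-bla HCT-116 cells were counted via their ATP content. Compounds were applied for 16 h at 37 C and luciferase-coupled luminescence was measured.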
# [13] = target: Nuclear receptor subfamily 1 group I member 3 (Homo sapiens) (UniProt Q14994); experiment: Primary qHTS for antagonist of constitutive androstane receptor (CAR) against the NCATS DSHEA and TCM libraries (AID 1794836);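 further: HepG2 cells stably expressing hCAR with CYP2B6 luciferase reporter stimulated by CITCO; series mostly up to about 40 µM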
# How it was run: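 Antagonist mode: CAR reporter luminescence (ONE-Glo) in HepG2-CYP2B6-hCAR cells stimulated with 48 uM CITCO (final) over 24 h at 37 C, compounds titrated; viability read first by CellTiter-Fluor fluorescence.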
# [14] = HepG2 viability counterscreen (readout 2: ATP content) against the NCATS DSHEA and TCM libraries (AID 1794840)
# How it was run: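 After HepG2 cells attach for ~4 h, substances are added and incubated ~24 h at 37C, 5% CO2. GF-AFC fluorescence then CellTiter-Glo luminescence give protease and ATP readouts.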
# [15] = target: Cytochrome P450 3A4 (Homo sapiens) (UniProt P08684); experiment: qHTS for inhibitors of CYP3A4 against the NCATS DSHEA and TCM libraries (AID 1919971);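 further: inhibition lowers luminescence from luciferin made by CYP3A4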
# How it was run: (§1)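 Luminescent P450-Glo readout. Enzyme plus pro-luciferin substrate in manufacturer buffer (typically 100 mM KPO4); 15 min RT preincubation; 1x NADPH regenerating system, 30-45 min RT in the dark; detection reagent 30 min.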
# [16] = target: Cytochrome P450 2D6 (Homo sapiens) (UniProt P10635); experiment: qHTS for inhibitors of CYP2D6 against the NCATS DSHEA and TCM libraries (AID 1919972)
# How it was run: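 Steps: enzyme plus luciferin substrate dispensed; test substances pinned; 15 min RT; 1x NADPH regenerating solution added, 30–45 min RT protected from light; detection reagent, 30 min RT; luminescence measured. Minus-enzyme wells as background.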
# [17] = target: Cytochrome P450 2C9 (Homo sapiens) (UniProt P11712); experiment: qHTS for inhibitors of CYP2C9 against the NCATS DSHEA and TCM libraries (AID 1919973);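 further: luminogenic pro-luciferin CYP2C9 substrate turned into luciferin with NADPH regeneration; series mostly up to about 34 µM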
# How it was run: as §1
# [18] = target: Cytochrome P450 2C19 (Homo sapiens) (UniProt P33261); experiment: qHTS for inhibitors of CYP2C19 against the NCATS DSHEA and TCM libraries (AID 1919974);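 further: luminescence from luciferin released by CYP2C19 oxidation of a pro-luciferin substrate; potency means the concentration at half of the fitted maximal effect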
# How it was run: as §1
# [19] = KB-8-5-11 P-gp reporter qHTS against the NCATS DSHEA and TCM libraries (AID 1919977)
# How it was run: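 Viability of drug-resistant KB-8-5-11 cells is measured by CellTiter-Glo luminescence following roughly 72 h treatment at 37C. Substances were titrated, with bortezomib as intraplate control.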
# [20] = qHTS Counterscreen for compound interference against the NCATS DSHEA and TCM libraries (AID 1919978); settings: firefly luciferase detection reagent interference, luminescence;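 further: compounds preincubated with 1 µM D-luciferin or buffer before detection reagent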
# How it was run: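 Interference check: test samples were incubated with D-luciferin (final 1 uM) or buffer only for 15 min, room temperature, in a qHTS titration up to 39.8 uM, then developed with detection reagent and read by luminescence.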
# [21] = Dual reporter qHTS for agonist of Pregnane X Receptor (hPXR) against the NCATS DSHEA and TCM libraries: Fluorescence readout (AID 1920058)
# How it was run: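 hPXR-Luc HepG2 cells (2000/well) in phenol red-free medium with charcoal-stripped FBS attached for 5 h, then were exposed to compounds for about 24 h at 37 °C. Viability was read by CellTiter-Fluor fluorescence (Ex/Em 405/540 nm) after 1 h.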
# [22] = target: Nuclear receptor subfamily 1 group I member 2 (Homo sapiens) (UniProt O75469); experiment: Dual reporter qHTS for agonist of Pregnane X Receptor (hPXR) against the NCATS DSHEA and TCM libraries: Luminescence readout (AID 1920059)
# How it was run: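 Luminescent PXR reporter read (ONE-Glo) after a CellTiter-Fluor viability read, following 24 h, 37C treatment of HepG2 cells stably carrying hPXR-Luc.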
# [23] = Dual reporter qHTS for antagonist of Pregnane X Receptor (hPXR) against the NCATS DSHEA and TCM libraries: Fluorescence Readout (AID 1920061)
# How it was run: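 hPXR-Luc HepG2 cells exposed 24 h at 37 C to compounds with 2 uM rifampicin in antagonist mode; luciferase luminescence measured by ONE-Glo, with CellTiter-Fluor viability read beforehand.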
# [24] = target: Nuclear receptor subfamily 1 group I member 2 (Rattus norvegicus) (UniProt Q9R1A7); experiment: qHTS assay for small molecule activators of the rat pregnane X receptor (rPXR) signaling pathway (AID 651751; call rule not given here); settings: rPXR reporter cells, luciferase (One-Glo), 24 h
# Sequence of Nuclear receptor subfamily 1 group I member 2 (Rattus norvegicus) (Q9R1A7 whole entry, looked up): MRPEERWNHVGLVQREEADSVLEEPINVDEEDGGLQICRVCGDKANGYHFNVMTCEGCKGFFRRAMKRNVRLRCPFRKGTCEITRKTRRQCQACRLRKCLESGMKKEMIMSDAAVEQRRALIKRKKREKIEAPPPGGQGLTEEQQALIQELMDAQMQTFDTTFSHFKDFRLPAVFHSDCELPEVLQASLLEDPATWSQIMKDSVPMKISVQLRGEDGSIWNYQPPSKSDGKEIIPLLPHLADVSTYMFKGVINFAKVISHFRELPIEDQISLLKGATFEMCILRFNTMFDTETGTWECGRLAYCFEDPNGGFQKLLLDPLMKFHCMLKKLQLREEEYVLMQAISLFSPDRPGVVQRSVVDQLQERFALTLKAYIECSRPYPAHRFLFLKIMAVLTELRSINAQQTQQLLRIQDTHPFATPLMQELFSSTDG
# Sequence of Cytochrome P450 2D6 (Homo sapiens) (P10635 whole entry, looked up): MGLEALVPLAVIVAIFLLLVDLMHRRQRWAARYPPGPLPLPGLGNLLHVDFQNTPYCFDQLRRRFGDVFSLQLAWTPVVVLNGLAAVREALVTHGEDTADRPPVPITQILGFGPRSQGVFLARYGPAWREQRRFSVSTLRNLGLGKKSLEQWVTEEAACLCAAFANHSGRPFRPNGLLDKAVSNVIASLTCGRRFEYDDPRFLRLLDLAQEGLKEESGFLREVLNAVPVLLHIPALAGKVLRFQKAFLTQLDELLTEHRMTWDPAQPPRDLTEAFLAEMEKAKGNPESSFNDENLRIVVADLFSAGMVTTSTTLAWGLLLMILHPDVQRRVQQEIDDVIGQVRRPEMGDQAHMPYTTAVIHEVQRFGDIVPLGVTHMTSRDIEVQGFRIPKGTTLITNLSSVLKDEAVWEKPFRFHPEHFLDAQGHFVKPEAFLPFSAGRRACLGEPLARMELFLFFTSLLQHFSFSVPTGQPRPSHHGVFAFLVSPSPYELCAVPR
# Sequence of Cytochrome P450 2C19 (Homo sapiens) (P33261 whole entry, looked up): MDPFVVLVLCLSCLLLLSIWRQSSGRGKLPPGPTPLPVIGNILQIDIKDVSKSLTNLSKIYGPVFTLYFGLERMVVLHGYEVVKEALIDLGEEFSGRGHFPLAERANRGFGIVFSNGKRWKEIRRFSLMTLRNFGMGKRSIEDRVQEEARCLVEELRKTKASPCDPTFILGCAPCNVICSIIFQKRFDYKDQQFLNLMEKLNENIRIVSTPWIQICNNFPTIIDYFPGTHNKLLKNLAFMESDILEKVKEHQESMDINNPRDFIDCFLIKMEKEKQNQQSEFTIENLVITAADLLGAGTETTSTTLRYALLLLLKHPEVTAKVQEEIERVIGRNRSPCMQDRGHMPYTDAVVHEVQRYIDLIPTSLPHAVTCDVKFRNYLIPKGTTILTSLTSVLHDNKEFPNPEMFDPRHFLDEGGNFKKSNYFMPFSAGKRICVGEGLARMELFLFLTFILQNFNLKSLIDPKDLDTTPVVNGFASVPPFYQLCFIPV
# Sequence of Cytochrome P450 3A4 (Homo sapiens) (P08684 whole entry, looked up): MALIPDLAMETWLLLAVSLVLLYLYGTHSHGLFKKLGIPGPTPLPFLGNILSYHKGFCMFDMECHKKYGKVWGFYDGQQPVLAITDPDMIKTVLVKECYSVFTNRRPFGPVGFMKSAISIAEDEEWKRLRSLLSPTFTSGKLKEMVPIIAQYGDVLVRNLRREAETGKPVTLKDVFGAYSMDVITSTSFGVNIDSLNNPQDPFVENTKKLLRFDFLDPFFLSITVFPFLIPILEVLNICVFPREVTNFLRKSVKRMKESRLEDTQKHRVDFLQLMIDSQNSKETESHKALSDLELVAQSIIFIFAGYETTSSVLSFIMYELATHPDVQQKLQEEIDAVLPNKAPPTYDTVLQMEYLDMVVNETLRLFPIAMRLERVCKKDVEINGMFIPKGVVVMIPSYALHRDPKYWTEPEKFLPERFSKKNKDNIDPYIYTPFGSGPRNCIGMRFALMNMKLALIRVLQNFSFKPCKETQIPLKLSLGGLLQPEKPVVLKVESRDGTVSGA
# Sequence of Cytochrome P450 2C9 (Homo sapiens) (P11712 whole entry, looked up): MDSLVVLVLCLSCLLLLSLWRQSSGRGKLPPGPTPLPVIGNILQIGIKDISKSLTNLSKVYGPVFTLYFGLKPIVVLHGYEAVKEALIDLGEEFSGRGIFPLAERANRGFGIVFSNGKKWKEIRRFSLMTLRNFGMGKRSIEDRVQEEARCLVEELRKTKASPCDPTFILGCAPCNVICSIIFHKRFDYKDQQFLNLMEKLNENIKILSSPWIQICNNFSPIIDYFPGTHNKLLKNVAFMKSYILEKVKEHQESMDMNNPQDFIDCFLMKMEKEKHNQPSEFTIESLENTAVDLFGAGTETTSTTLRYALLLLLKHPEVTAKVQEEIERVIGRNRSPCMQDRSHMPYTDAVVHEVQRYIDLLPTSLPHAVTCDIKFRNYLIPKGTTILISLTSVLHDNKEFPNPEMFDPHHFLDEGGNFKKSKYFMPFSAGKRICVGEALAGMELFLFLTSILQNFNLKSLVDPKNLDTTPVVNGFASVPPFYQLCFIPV
# Sequence of Nuclear receptor subfamily 1 group I member 3 (Homo sapiens) (Q14994 whole entry, looked up): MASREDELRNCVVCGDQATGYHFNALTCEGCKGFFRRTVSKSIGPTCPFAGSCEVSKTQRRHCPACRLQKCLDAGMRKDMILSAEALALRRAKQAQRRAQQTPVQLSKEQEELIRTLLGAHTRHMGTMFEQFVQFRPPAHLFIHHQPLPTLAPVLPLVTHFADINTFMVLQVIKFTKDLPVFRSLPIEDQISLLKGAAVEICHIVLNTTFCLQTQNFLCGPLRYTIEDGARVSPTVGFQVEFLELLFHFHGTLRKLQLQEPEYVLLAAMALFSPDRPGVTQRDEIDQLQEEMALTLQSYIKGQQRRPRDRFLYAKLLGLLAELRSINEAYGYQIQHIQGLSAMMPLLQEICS
# Sequence of Tumor necrosis factor (Homo sapiens) (P01375 whole entry, looked up): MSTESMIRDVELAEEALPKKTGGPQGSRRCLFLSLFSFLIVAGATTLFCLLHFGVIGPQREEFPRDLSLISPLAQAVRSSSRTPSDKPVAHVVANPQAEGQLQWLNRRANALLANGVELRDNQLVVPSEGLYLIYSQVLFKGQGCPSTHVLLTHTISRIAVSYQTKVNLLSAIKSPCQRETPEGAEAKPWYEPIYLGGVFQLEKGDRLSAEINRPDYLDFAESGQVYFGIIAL
# Sequence of Nuclear receptor ROR-gamma (Homo sapiens) (P51449 whole entry, looked up): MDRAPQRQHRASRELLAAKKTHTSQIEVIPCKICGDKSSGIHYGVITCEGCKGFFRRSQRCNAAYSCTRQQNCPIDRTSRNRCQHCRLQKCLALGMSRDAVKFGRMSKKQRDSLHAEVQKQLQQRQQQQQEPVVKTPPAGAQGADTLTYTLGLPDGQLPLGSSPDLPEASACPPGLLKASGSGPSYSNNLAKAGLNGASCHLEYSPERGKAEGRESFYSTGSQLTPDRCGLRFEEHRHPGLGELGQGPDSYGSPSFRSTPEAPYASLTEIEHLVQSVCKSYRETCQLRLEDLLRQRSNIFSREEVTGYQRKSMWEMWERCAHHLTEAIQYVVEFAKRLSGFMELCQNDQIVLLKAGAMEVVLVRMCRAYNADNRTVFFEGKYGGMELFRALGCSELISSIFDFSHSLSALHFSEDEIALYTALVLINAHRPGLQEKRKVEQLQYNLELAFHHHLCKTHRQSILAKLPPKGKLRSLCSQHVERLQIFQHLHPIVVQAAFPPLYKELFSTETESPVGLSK
# Sequence of Nuclear receptor subfamily 1 group I member 2 (Homo sapiens) (O75469 whole entry, looked up): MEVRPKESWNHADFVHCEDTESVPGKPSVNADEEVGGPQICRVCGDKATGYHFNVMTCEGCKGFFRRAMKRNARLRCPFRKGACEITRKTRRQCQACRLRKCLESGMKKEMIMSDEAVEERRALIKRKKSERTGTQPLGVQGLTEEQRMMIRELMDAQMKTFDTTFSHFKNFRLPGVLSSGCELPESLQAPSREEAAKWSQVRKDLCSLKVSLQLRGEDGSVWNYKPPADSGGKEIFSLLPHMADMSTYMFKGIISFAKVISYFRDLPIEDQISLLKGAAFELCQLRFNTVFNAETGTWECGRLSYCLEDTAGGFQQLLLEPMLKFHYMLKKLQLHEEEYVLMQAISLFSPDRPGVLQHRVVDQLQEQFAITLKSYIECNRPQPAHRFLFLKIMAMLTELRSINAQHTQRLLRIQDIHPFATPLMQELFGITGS
# Sequence of Peroxisome proliferator-activated receptor alpha (Homo sapiens) (Q07869 whole entry, looked up): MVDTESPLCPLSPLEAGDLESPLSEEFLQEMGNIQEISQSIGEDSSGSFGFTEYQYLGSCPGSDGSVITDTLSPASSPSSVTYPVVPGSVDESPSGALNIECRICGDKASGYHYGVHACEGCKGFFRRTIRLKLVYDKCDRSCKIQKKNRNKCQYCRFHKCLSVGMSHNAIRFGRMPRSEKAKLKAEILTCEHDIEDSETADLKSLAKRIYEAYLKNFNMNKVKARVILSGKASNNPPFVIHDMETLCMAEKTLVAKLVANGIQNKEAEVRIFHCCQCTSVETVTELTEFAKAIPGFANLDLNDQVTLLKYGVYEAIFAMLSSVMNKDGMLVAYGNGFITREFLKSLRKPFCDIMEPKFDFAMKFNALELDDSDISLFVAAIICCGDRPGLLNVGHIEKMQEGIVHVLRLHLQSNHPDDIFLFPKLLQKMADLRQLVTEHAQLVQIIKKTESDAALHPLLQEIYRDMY
structure (smiles),measurement,setting,value
COC1=CC(=O)OC(CCc2ccccc2)C1 (centres undefined),activation,[1],-1.07%
same,Potency,[2],inactive
same,Potency,[3],inactive
same,outcome,[4],inactive
same,activation,[5],1.87%
same,max response,[6],-9.22%
same,Potency,[7],inactive
same,outcome,[8],inactive
same,Potency,[9],inactive
same,max response,[10],-8.18%
same,max response,[11],-7.7%
same,Potency,[12],inactive
same,Potency,[13],inactive
same,outcome,[14],inactive
same,Potency,[15],inactive
same,Potency,[16],inactive
same,Potency,[17],inactive
same,Potency,[18],14.1 µM (active)
same,Potency,[19],inactive
same,max response,[20],2.83%
same,outcome,[21],inactive
same,Potency,[22],inactive
same,outcome,[23],inactive
same,max response,[24],3.74%
